In PubChem BioAssay:
Inconclusive results are not listed. Active and inactive are the calls of the source.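 Rule for the calls, unless noted: active = binding below the plate cutoff, the plate median minus 3 SD, with a reading above zero; inconclusive = below the plate cutoff but reading exactly zero; inactive = the rest.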

Tests used:
[1] = rapamycin-like changes in RPL19A-GFP expression – cell-based, S. cerevisiae, multiplex flow cytometry, primary screen (AID 1862; in the data active = percent of DMSO control GFP below about 86%;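 note: lower values mimic rapamycin by blocking the RPL19A rise seen in DMSO cells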); conditions: S. cerevisiae RPL19A-GFP strain, flow cytometry fluorescence, 3 h; at 10 µM; stronger effect = lower value
[2] = TOR pathway GLN3 branch reporter MEP2-GFP changes – S. cerevisiae, multiplex flow cytometry, primary screen (AID 1867;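 active = GFP response, as percent of the DMSO control, above the screen-wide mean plus 3 SD, about 139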;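 note: median GFP channel fluorescence of barcode-gated MEP2-GFP cells measured by flow cytometry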); conditions: S. cerevisiae MEP2-GFP strain, 3 h, at 10 µM, stronger effect = higher value, 100% means same as DMSO wells
[3] = TOR pathway RTG branch CIT2 reporter changes – S. cerevisiae, GFP fusion, multiplex flow cytometry, primary screen (AID 1870;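 active = percent response above a set limit, the screen-wide mean plus 3 SD, cut at about 130% in these data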;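 note: barcoded CIT2-GFP strain pooled with four other GFP strains with rapamycin as positive control; median GFP fluorescence per well over plate mean of DMSO wells so 100% = DMSO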); conditions: S. cerevisiae CIT2-GFP expression, 3 h, at 10 µM, stronger effect = higher value
[4] = TOR pathway LAP4-GFP level changes – S. cerevisiae, multiplex flow cytometry, primary screen (AID 1873;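 active = GFP signal, as percent of the solvent control, above the screen mean plus 3 SD, about 149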); conditions: S. cerevisiae LAP4-GFP expression, 3 h, at 10 µM, stronger effect = higher value
[5] = yeast AGP1-GFP level changes, GLN3 branch – cell-based, multiplex flow cytometry, S. cerevisiae, primary screen (AID 1887;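 active = GFP signal above the screen-wide mean plus 3 SD, that is over about 124.5% of the solvent control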;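 note: AGP1-GFP fusion strain of S. cerevisiae within a five-strain barcoded multiplex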); conditions: 3 h, at 10 µM, stronger effect = higher value
[6] = reduced mouse 2C T cell binding to pMHC/ICAM-1 vesicles – MLPCN validation set, flow cytometry, LFA-1/ICAM-1 modulator project, pilot screen (AID 2523;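 active = response below a set limit, under 55% cells CD8-positive and vesicle-bound, and CD8 cells' 90th-percentile brightness under 279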;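 for vesicle binding response: mean PE anti-B7-1 fluorescence of CD8+ cells relative to row control; 100% = QL9-loaded vesicles with DMSO vehicle in the same plate row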); conditions: 2C mouse CD8+ T cells, at 7 µM, stronger effect = lower value; double positive events: measured here: CD8+/vesicle+ event percentage
[7] = target: Integrin beta-1 (Homo sapiens) + Integrin alpha-4 (Homo sapiens) (UniProt P13612+P05556); test: alpha4beta1 integrin LIBS antibody binding reduction – U937 cells, HUTS-21 mAb, flow cytometry, validation set, VLA-4 allosteric modulator project, pilot screen (AID 2674;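 active = inhibition above 50%, about 3 SD of the validation set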;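 note: antibody binding induced by the VLA-4 ligand LDV present at three times its Kd; 0% = LDV ligand with antibody and no compound and 100% = antibody without LDV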); conditions: HUTS-21 LIBS mAb binding, at 6.7 µM, stronger effect = higher value, binding induced by LDV ligand
Chain of Integrin beta-1 (Homo sapiens) + Integrin alpha-4 (Homo sapiens) (P05556 whole entry, looked up): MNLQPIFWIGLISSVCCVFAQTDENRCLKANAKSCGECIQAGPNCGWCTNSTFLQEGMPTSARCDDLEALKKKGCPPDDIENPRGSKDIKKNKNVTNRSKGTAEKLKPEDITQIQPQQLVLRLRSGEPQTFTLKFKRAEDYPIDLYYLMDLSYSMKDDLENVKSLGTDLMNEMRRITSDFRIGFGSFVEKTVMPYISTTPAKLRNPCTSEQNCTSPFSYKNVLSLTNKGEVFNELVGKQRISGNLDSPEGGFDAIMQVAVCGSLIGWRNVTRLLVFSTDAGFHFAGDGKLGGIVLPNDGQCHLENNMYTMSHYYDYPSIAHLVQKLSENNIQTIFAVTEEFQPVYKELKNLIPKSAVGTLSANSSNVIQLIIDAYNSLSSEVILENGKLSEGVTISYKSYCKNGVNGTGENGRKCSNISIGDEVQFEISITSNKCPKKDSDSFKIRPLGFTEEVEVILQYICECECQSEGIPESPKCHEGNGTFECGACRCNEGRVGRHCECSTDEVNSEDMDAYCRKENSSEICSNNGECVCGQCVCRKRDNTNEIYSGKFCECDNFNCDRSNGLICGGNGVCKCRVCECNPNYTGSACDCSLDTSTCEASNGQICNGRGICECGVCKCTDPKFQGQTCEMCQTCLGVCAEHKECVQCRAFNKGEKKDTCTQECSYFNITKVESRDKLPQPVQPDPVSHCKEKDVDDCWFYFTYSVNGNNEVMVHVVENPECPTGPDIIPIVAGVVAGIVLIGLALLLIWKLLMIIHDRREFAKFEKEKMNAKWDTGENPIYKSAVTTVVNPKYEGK
Chain of Integrin beta-1 (Homo sapiens) + Integrin alpha-4 (Homo sapiens) (P13612 whole entry, looked up): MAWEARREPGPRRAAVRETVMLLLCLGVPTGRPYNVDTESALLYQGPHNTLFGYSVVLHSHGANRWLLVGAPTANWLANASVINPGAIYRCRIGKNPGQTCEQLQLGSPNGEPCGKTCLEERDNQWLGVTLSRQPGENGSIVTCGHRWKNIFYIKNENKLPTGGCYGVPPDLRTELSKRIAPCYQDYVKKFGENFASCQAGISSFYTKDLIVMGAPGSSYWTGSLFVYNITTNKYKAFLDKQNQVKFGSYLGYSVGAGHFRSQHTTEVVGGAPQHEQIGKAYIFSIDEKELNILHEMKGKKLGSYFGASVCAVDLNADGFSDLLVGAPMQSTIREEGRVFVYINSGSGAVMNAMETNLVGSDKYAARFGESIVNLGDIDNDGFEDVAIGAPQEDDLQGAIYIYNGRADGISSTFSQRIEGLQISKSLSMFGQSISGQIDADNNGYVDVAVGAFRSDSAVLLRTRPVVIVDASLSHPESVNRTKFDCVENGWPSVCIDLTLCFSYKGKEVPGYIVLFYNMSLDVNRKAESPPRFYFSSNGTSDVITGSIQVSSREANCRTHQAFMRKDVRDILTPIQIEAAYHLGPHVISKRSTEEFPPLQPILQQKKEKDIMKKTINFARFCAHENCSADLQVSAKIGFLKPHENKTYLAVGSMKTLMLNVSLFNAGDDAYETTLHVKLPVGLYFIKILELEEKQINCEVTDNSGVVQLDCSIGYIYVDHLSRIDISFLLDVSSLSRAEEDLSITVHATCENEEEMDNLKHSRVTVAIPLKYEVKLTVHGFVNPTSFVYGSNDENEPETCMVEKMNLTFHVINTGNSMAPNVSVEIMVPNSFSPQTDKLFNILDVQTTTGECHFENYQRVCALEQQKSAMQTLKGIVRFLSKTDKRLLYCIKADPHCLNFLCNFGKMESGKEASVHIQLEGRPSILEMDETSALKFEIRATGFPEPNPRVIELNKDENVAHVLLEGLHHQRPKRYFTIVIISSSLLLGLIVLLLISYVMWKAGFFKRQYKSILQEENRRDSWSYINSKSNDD

[8] = calorie-restriction mimetic ROS inhibitors, yeast – validation compound set, pilot screen (AID 2706;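 active = superoxide response below 65% of plate, a cut near 3 SD across the whole screen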;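 note: yeast exposed to compound for one week at 30 degrees C before staining; 100% = mean of all compound wells on the same plate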); conditions: S. cerevisiae aging, superoxide DHE fluorescence; at 10 µM; stronger effect = lower value
[9] = target: Beta-adrenergic receptor kinase 1 (Homo sapiens) (UniProt P25098); test: GRK2 binders displacing RNA aptamer, biochemical, validation, human GRK2, bead flow cytometry (AID 488806;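 active = aptamer binding inhibition above 30%, about 3 SD of noise from non-fluorescent compounds; inactive = inhibition at or below 30%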); conditions: bead-bound GRK2, FAM-aptamer displacement, at 10 µM, stronger effect = higher value
Chain of Beta-adrenergic receptor kinase 1 (Homo sapiens) (P25098 whole entry, looked up): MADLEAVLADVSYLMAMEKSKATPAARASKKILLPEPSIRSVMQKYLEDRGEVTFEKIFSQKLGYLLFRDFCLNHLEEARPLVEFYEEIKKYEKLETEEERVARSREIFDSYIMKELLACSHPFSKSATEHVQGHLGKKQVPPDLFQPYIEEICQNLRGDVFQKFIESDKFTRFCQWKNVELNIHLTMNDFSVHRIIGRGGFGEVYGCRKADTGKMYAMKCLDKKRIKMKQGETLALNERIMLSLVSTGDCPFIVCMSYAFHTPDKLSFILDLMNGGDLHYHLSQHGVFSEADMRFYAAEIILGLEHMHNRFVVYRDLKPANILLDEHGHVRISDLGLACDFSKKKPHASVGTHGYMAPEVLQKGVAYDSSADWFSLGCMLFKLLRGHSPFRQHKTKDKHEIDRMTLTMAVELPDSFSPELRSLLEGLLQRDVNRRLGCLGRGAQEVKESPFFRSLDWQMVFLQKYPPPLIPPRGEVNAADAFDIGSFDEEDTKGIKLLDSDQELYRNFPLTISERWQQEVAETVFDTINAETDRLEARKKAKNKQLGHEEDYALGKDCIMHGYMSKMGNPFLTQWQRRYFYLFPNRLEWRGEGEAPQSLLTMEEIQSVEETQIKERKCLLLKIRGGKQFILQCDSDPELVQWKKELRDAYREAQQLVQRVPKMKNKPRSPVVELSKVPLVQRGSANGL

[10] = target: Beta-2 adrenergic receptor (Homo sapiens) (UniProt P07550); test: agonist-induced loss of surface beta2AR – cell-based, FAP fluorogen, flow cytometry, validation set, pilot screen (AID 504459;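 active = percent response above 42, roughly 3 SD of non-fluorescent test compounds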;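 note: agonist-driven loss of surface beta2AR via internalization measured by FAP dye flow cytometry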); conditions: Am2.2-beta2AR cells, at 10 µM, stronger effect = higher value
Chain of Beta-2 adrenergic receptor (Homo sapiens) (P07550 whole entry, looked up): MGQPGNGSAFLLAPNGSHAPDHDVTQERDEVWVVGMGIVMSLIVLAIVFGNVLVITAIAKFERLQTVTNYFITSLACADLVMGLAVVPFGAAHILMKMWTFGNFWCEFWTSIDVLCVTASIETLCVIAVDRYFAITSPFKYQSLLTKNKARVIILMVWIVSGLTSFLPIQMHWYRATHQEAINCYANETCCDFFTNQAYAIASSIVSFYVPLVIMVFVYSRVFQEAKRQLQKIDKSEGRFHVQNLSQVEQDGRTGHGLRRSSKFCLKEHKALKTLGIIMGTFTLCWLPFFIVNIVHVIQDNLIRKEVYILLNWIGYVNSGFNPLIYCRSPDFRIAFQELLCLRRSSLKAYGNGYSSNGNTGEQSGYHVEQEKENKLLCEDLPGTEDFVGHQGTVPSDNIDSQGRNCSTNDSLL

[11] = target: AP-2 complex subunit beta (Homo sapiens) (UniProt P63010); test: beta-arrestin/AP2 interaction blockers – biochemical, validation set, GST-AP2 beads, flow cytometry, pilot screen (AID 504541;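 active = inhibition above 54%, about 3 SD of non-fluorescent compounds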;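 note: AP2 carries R879A mutation and is captured from E. coli lysate; bead-bound FITC arrestin peptide fluorescence measuring arrestin peptide binding to AP2; 0% = DMSO wells and 100% = excess unlabeled arrestin peptide control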); conditions: FITC arrestin peptide, at 10 µM, stronger effect = higher value, AP2 beta2 appendage fragment, R879A mutant
Chain of AP-2 complex subunit beta (Homo sapiens) (P63010 whole entry, looked up, the tested form may be a part, one chain of several): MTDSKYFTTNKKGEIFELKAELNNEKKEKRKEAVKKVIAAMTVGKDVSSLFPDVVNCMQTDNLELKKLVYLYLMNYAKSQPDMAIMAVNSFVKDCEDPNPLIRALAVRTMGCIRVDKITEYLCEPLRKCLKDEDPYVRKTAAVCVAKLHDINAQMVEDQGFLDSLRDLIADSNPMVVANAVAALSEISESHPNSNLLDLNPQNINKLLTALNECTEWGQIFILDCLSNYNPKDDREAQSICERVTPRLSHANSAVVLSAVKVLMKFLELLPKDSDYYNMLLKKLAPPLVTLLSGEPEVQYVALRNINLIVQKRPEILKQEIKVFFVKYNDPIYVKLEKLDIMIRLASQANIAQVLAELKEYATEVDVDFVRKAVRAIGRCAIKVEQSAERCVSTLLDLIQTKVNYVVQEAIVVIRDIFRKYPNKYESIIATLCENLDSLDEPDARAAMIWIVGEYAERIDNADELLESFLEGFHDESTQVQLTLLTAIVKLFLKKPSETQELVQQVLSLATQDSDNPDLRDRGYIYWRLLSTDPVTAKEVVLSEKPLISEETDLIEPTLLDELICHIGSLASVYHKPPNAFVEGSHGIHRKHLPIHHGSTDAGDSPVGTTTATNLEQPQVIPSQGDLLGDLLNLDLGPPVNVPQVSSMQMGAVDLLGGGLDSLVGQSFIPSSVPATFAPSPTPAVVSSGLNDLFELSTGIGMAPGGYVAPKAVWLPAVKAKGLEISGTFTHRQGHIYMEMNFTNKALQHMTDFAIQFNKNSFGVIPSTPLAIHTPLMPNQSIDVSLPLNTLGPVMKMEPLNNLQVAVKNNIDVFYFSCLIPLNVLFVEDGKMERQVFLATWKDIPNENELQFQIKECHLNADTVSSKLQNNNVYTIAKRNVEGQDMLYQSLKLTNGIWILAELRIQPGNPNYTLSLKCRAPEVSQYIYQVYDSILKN

[12] = cytosolic pH regulators acting via V-ATPase – S. cerevisiae, pHLuorin, HTS validation (AID 504600; in the data active = response above about 15%;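 note: plate controls were DMSO for no effect and reference compound for full effect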); conditions: V-ATPase proton transport, at 10 µM, stronger effect = higher value
[13] = system: anti-desmoglein-3 scFv antibody binding to human DSG3; test: blockers of pathogenic pemphigus antibody–desmoglein-3 binding – biochemical, validation compound set, bead-based, flow cytometry, pilot screen (AID 588368); conditions: Protein G beads, DSG3-Fc, scFv-GFP binding, at 10 µM, stronger effect = lower value;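 note: signal is the median channel fluorescence of bead-bound GFP antibody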
[14] = Nile Red efflux blockade in pump-expressing yeast – validation compound set, multiplex, phenotypic, pilot screen (AID 588506;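 active = efflux inhibition above 0.42, the validation set average plus 4 SD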;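 note: Nile Red retained in cells so higher fluorescence means more efflux inhibition; 0 = negative control wells and 1 = enniatin B 25 µM full block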); conditions: S. cerevisiae pump-expressing triplex, Nile Red efflux flow cytometry; at 10 µM; stronger effect = higher value; the pumps come from Candida albicans
[15] = target: ATP-binding cassette sub-family B member 6 (Homo sapiens) (UniProt Q9NP58); test: blockers of ABCB6-driven porphyrin uptake – K562-ABCB6 cells, flow cytometry, validation set, pilot screen (AID 588550;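 active = inhibition above the screen-wide mean plus 3 SD, about 51%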;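 note: 0% = DMSO wells and 100% = benzethonium chloride 70 µM positive control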); conditions: K562-ABCB6 porphyrin accumulation, 1 h, at 10 µM, stronger effect = higher value
Chain of ATP-binding cassette sub-family B member 6 (Homo sapiens) (Q9NP58 whole entry, looked up): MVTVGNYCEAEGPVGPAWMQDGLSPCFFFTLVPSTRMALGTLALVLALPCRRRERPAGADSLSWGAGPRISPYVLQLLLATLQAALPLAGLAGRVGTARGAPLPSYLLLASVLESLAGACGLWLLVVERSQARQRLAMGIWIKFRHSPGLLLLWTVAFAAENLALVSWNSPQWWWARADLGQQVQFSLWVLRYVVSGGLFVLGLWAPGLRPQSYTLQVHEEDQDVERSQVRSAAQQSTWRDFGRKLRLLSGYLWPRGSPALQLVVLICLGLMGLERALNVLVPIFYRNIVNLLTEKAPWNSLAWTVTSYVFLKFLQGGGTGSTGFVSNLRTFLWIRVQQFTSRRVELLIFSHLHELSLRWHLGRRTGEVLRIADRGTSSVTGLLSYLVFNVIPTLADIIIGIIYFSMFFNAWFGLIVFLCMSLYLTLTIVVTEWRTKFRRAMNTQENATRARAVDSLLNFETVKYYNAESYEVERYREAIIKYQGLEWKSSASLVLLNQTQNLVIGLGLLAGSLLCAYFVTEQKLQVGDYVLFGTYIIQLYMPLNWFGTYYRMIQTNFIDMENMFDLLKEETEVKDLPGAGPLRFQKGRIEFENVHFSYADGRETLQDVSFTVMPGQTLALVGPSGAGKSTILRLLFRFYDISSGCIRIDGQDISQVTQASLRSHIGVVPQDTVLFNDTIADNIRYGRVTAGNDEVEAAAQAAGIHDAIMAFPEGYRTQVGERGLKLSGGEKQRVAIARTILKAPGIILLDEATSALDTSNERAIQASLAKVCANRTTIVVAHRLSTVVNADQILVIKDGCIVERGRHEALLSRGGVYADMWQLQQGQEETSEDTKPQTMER

[16] = AML differentiation inducers, ER-HoxA9 marrow cells – cell-based, GFP/MAC1 double positive, flow cytometry, validation set, primary screen (AID 588685;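 active = differentiation response of at least 50%, scaled between solvent and reference control, from cells with both markers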;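 note: compound exposure lasts four days before antibody staining and flow analysis; 0% = DMSO wells and 100% = 5 µM fulvestrant positive control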); conditions: stronger effect = higher value, normalized: vehicle 0, fulvestrant 100

SMILES | percent of DMSO control GFP [1] | GFP response vs DMSO [2] | percent response of DMSO control [3] | GFP response vs DMSO [4] | GFP response, % of DMSO [5] | double positive events [6] | vesicle binding response [6] | inhibition [7] | superoxide response (% of plate) [8] | aptamer binding inhibition [9] | response [10] | inhibition [11] | response [12] | binding (% of control) [13] | efflux inhibition (fraction of control) [14] | inhibition [15] | differentiation response [16]
O=C(O)C1Cc2ccccc2CN1S(=O)(=O)c1ccccc1 (stereo not given) | 98.8% (inactive) | 104% (inactive) | 92.9% (inactive) | 118% (inactive) | 96.8% (inactive) | 60.9% | 186% (inactive) | -12.7% (inactive) | 107% (inactive) | 4% (inactive) | -23.4% (inactive) | 1.65% (inactive) | 1.38% (inactive) | 104% (inactive) | -0.17 (inactive) | 9% (inactive) | 2.4% (inactive)
CCNC(=O)c1c(N)sc2c1CCCCC2 | 103% (inactive) | 96.3% (inactive) | 101% (inactive) | 90.5% (inactive) | 94.9% (inactive) | 63.8% | 262% (inactive) | -27.7% (inactive) | 101% (inactive) | 1% (inactive) | 33.6% (inactive) | 9.58% (inactive) | -1.51% (inactive) | 95.3% (inactive) | 0.12 (inactive) | 2% (inactive) | 7.2% (inactive)
O=Cc1ccc(O)c(O)c1 | 106% (inactive) | 99.7% (inactive) | 107% (inactive) | 98% (inactive) | 108% (inactive) | 65.7% | 145% (inactive) | 8.29% (inactive) | 99.7% (inactive) | 6% (inactive) | 0.09% (inactive) | 6.09% (inactive) | -5.24% (inactive) | 105% (inactive) | -0.11 (inactive) | 21% (inactive) | -4.57% (inactive)
COc1ccc(C2OC(=O)Cc3cc(OC)c(OC)cc32)cc1 (stereo not given) | 90.6% (inactive) | 127% (inactive) | 91.3% (inactive) | 82.5% (inactive) | 88% (inactive) | 63.4% | 177% (inactive) | -6.15% (inactive) | 94.5% (inactive) | 2% (inactive) | -3.02% (inactive) | -4.51% (inactive) | -1.1% (inactive) | 103% (inactive) | -0.38 (inactive) | 7% (inactive) | 3.28% (inactive)
CCCn1c(=O)c2[nH]c(C3CCCC3)nc2n(CCC)c1=O | 92.6% (inactive) | 137% (inactive) | 102% (inactive) | 82.5% (inactive) | 88.7% (inactive) | 62.8% | 193% (inactive) | 0.64% (inactive) | 93.3% (inactive) | 4% (inactive) | -5.24% (inactive) | -0.16% (inactive) | -6.35% (inactive) | 102% (inactive) | -0.13 (inactive) | 7% (inactive) | 2.46% (inactive)
CC1(C)CC(c2csc(N)n2)CCO1 (stereo not given) | 103% (inactive) | 106% (inactive) | 106% (inactive) | 86.8% (inactive) | 101% (inactive) | 65.9% | 915% (inactive) | 1.62% (inactive) | 101% (inactive) | 3% (inactive) | -0.12% (inactive) | 8.95% (inactive) | -0.04% (inactive) | 93.3% (inactive) | -0.14 (inactive) | -3% (inactive) | -4.64% (inactive)
CC1CCN(CCOCCOc2ccccc2Br)CC1 | 102% (inactive) | 103% (inactive) | 93.1% (inactive) | 86.8% (inactive) | 97.2% (inactive) | 54.8% | 167% (inactive) | 8.88% (inactive) | 95.8% (inactive) | 0% (inactive) | -4.72% (inactive) | -6.16% (inactive) | -0.14% (inactive) | 95.6% (inactive) | -0.17 (inactive) | -4% (inactive) | 15.9% (inactive)
COC(=O)c1cc(Br)c(=O)n(CCc2ccc(O)cc2)c1 | 95.2% (inactive) | 109% (inactive) | 93.9% (inactive) | 123% (inactive) | 99.7% (inactive) | 57.8% | 234% (inactive) | 6.4% (inactive) | 103% (inactive) | 5% (inactive) | -13.9% (inactive) | 4.99% (inactive) | -0.03% (inactive) | 96.8% (inactive) | -0.17 (inactive) | 8% (inactive) | -10.4% (inactive)
CC1(C#CC[N+]2(C)CCCCC2)CCC2C(O1)c1ccccc1OC2(C)C (stereo not given) | 103% (inactive) | 102% (inactive) | 107% (inactive) | 91.5% (inactive) | 106% (inactive) | 60.2% | 95.6% (inactive) | -6.45% (inactive) | 101% (inactive) | -11% (inactive) | 5.86% (inactive) | -11.4% (inactive) | 2.59% (inactive) | 101% (inactive) | 0.07 (inactive) | -6% (inactive) | -10.4% (inactive)
O=C(NO)c1ccccc1O | 103% (inactive) | 107% (inactive) | 105% (inactive) | 94.8% (inactive) | 106% (inactive) | 63.6% | 158% (inactive) | 8.29% (inactive) | 95.5% (inactive) | 2% (inactive) | -0.56% (inactive) | 36.8% (inactive) | -8.07% (inactive) | 98.8% (inactive) | 0.03 (inactive) | 9% (inactive) | -13.3% (inactive)
